Measurements taken from ChEMBL document CHEMBL3988442, “University of Dundee, Small-Polar-MMV Screening Library” (2021).
For some of these results: Potency and affinity values are given separately.

How the values were obtained:
Parameters in all cases: scale not given: direction of the effect not stated beside the values
[1] = target: Protein translocase subunit SecA (Escherichia coli (strain K12)) (UniProt P10408); experiment: Assay to Identify E. coli SecA ATPase Inhibitors; format: functional; conditions: 30 µM
[2] = target: T1, Ubiquitin-activating enzyme e1, putative (Leishmania donovani (strain BPK282A1)) (UniProt E9BSI1); experiment: Leishmania donovani Ubiquitin Activating Enzyme (LdE1); format: functional; conditions: 30 µM
T1 sequence (whole entry): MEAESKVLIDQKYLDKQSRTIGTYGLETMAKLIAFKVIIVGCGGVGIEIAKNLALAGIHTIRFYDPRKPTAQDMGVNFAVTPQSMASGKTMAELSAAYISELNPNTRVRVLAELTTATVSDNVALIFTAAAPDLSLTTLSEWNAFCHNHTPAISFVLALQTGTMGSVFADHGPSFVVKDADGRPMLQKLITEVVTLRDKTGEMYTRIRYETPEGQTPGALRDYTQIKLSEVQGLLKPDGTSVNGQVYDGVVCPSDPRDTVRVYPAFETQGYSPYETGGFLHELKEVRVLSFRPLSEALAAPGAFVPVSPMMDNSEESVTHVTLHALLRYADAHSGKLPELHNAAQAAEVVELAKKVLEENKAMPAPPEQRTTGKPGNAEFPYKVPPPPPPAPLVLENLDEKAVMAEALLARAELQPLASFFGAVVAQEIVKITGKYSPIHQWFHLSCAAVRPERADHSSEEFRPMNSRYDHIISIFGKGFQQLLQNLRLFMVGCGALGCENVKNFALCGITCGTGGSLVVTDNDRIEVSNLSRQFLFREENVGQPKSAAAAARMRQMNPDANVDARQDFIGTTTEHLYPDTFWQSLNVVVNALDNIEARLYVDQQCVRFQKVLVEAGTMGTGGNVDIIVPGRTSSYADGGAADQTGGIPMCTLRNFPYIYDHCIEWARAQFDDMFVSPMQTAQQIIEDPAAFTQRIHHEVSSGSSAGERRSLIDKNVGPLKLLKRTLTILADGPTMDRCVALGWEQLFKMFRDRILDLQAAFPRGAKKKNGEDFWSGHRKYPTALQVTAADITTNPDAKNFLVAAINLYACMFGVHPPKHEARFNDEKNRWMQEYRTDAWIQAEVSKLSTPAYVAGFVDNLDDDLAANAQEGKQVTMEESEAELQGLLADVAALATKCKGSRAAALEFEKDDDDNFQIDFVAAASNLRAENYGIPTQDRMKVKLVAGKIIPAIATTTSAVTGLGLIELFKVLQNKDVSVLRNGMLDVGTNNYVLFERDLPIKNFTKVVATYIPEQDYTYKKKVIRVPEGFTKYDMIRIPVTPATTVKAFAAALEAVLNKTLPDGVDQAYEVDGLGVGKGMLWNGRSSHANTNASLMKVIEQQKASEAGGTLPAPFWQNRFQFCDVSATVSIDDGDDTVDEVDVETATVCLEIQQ

[3] = target: AMP-activated protein kinase, AMPK (Homo sapiens) (UniProt P54646+O43741+P54619+Q9UGJ0+Q9Y478+Q13131+Q9UGI9); experiment: AMP-dependent Kinase enzyme assay. An in vitro enzyme assay that detects ADP turnover that is directly proportional to AMPK activity. This uses naive AMPK that is activated during the assay with MK-8722; format: functional; conditions: 30 µM
[4] = target: Sialic acid-binding Ig-like lectin 9 (Homo sapiens) (UniProt Q9Y336); experiment: Hs-Siglec9 ALPHAscreen SOP 20170721; conditions: 10 µM
Trypanosoma cruzi = experiment: Trypanosoma cruzi phosphomannomutase and mannose-1-phosphate guanylyltransferase assay; format: functional; conditions: 10 µM
[5] = target: T2, Arginase-2, mitochondrial (Homo sapiens) (UniProt P78540); experiment: in vitro enzyme assay to detect the production of urea directly proportional to the activity of Arginase II; format: functional; conditions: 33.3 µM; note: in the data most compounds retested in dose-response had high values
T2 sequence (whole entry): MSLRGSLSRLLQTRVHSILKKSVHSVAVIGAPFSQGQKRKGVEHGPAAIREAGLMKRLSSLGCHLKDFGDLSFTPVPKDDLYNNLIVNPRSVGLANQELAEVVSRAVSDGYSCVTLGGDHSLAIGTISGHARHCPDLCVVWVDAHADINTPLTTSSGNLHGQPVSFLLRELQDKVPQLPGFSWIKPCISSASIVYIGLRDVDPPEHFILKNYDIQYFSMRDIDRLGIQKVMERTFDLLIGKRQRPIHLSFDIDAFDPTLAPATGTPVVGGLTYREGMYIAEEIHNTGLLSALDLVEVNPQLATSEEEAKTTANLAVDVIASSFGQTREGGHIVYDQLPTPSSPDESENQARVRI

[6] = target: T3, Proteasome subunit beta (Trypanosoma cruzi) (UniProt O96673); experiment: Trypanosoma cruzi proteasome chymotrypsin-like activity (TcProtChymo) assay.; note: in the data most compounds retested in dose-response had high values; format: functional; conditions: 9.37 µM
T3 sequence (whole entry): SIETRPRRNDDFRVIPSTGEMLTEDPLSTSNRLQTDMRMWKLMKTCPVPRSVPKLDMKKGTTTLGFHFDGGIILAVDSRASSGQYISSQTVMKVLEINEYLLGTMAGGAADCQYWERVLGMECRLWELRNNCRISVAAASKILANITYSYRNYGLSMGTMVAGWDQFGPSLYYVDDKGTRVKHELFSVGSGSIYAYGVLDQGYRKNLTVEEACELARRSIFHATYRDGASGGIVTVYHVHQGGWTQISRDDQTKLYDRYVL

Homo sapiens = species: Homo sapiens; experiment: To identify inhibition of the IFN signalling (Jak-Stat) pathway via expression of an eGFP reporter gene under the control of an IFN-stimulated response element (ISRE) containing MxA promoter.; format: functional; conditions: 30 µM
[7] = target: T4, Tyrosyl-tRNA synthetase, putative (Trypanosoma cruzi (strain CL Brener)) (UniProt Q4DSP6); experiment: Trypanosoma cruzi tyrosyl tRNA synthetase (TcYRS) _High Tyrosine SOP; format: functional; conditions: 30 µM; note: in the data most compounds retested in dose-response had high values
T4 sequence (whole entry): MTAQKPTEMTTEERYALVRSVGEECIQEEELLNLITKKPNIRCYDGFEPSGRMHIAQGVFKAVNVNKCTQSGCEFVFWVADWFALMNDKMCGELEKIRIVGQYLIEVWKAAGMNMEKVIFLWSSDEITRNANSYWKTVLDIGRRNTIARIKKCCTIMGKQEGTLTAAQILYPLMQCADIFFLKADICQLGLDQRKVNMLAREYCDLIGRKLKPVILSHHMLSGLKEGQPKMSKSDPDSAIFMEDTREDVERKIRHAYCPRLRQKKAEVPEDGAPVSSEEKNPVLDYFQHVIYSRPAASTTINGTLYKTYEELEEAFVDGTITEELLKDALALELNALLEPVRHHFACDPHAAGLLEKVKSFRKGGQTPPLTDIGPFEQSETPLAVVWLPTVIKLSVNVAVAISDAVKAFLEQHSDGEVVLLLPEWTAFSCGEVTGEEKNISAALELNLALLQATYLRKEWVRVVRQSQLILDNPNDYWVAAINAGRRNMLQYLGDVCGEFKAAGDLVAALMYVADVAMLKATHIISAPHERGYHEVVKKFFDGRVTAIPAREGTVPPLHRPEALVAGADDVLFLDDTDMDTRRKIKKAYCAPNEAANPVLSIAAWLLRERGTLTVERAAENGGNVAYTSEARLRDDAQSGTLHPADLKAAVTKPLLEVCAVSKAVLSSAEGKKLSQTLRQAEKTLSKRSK

[8] = target: T4, Tyrosyl-tRNA synthetase, putative (Trypanosoma cruzi (strain CL Brener)); experiment: Trypanosoma cruzi tyrosyl tRNA synthetase (TcYRS) SOP; format: functional; conditions: 30 µM
[9] = target: Chromo domain-containing protein 1 (Saccharomyces cerevisiae (strain ATCC 204508 / S288c) (Baker's yeast)) (UniProt P32657); experiment: ScCHD-1 Enzyme Inhibition Assay; format: functional; conditions: 30 µM; note: in the data most compounds retested in dose-response had high values
Sequence of Chromo domain-containing protein 1 (Saccharomyces cerevisiae (strain ATCC 204508 / S288c) (Baker's yeast)) (P32657 whole entry, the tested form may be a part): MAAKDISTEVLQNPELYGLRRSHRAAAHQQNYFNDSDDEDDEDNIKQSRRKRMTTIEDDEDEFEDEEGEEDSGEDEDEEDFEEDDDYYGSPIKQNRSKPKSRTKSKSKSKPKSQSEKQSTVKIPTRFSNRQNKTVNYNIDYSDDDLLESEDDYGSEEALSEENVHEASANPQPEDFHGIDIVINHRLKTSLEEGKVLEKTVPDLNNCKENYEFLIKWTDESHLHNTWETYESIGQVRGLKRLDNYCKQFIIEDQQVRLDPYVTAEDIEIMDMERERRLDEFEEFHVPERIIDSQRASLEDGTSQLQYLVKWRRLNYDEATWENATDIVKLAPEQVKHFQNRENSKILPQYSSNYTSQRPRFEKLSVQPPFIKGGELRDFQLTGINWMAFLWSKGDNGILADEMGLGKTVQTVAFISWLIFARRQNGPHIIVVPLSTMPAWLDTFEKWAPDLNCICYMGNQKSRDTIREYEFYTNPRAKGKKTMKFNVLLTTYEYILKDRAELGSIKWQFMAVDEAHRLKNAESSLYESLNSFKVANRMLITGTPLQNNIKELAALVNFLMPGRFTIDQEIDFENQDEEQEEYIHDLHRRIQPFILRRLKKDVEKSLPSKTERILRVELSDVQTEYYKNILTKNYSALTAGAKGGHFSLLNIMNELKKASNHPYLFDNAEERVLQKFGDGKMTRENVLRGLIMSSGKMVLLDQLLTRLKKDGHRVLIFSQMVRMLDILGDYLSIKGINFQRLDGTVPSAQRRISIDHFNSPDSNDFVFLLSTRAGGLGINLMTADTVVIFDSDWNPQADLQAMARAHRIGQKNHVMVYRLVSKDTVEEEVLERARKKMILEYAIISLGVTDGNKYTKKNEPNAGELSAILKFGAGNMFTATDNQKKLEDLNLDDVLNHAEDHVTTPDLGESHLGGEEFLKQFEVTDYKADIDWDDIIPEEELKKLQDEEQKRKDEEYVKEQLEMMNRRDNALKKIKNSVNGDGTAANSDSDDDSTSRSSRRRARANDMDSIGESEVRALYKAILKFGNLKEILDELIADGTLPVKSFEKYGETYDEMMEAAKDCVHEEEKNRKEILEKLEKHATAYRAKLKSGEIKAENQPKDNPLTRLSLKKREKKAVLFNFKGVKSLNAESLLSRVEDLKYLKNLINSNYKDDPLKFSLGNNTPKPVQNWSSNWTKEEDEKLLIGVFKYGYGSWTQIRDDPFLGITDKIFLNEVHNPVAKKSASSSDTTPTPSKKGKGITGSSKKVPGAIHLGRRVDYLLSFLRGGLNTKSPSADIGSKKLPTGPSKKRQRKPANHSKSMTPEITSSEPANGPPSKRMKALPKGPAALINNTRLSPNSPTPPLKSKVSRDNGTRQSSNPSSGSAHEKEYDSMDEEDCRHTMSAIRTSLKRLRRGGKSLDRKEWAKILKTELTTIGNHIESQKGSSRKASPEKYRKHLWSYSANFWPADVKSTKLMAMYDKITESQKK

Sequence of Sialic acid-binding Ig-like lectin 9 (Homo sapiens) (Q9Y336 whole entry): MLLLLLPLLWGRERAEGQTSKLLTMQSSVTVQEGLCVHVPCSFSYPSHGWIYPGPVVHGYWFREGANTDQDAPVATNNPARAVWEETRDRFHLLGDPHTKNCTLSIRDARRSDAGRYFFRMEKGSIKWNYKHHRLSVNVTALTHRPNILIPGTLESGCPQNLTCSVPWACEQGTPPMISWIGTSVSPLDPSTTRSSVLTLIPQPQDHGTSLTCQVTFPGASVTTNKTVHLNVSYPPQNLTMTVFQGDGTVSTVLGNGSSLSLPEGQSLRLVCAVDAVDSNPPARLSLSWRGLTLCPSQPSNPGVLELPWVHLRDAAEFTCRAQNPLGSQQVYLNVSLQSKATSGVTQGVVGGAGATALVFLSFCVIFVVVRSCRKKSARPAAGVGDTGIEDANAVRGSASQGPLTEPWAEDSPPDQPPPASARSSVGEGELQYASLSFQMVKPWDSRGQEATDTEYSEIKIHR
Sequence of Protein translocase subunit SecA (Escherichia coli (strain K12)) (P10408 whole entry): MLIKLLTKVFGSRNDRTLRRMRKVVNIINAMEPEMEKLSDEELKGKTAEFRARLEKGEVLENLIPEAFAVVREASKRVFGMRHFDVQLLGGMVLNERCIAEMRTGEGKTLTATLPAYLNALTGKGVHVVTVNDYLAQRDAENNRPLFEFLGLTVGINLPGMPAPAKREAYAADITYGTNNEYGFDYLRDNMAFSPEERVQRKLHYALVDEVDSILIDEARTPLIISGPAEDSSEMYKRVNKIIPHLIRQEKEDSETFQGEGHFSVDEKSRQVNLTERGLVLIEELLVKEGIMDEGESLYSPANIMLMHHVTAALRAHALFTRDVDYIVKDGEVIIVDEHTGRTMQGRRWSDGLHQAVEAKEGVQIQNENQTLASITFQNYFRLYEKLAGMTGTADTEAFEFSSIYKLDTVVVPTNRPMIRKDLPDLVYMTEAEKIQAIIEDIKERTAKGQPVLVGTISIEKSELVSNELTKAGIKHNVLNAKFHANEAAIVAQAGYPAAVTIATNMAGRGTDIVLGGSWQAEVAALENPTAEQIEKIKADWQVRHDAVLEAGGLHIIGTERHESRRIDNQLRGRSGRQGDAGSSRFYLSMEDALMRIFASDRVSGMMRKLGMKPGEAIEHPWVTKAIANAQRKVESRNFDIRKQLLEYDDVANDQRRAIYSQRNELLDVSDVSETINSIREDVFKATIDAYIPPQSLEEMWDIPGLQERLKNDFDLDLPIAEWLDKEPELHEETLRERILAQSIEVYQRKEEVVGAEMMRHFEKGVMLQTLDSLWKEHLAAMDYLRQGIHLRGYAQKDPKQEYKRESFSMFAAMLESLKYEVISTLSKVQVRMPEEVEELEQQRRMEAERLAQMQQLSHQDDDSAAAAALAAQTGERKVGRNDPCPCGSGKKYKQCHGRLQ

Compound	Percent Effect [1]	Percent Effect [2]	Percent Effect [3]	Percent Effect [4]	Percent Effect (Trypanosoma cruzi)	Percent Effect [5]	Percent Effect [6]	Percent Effect (Homo sapiens)	Percent Effect [7]	Percent Effect [8]	Percent Effect [9]
Cc1noc(C)c1-c1cccc(CC2CCN(C(=O)c3cc[nH]n3)C2)n1 (stereo not drawn)	-2.86%	10.7%	9.02%	7.09%	-2.95%	-1.17%	8.72%	15.2%	4.25%	8.97%	-0.89%
CCc1nnsc1C(=O)N1CCCN(Cc2nccn2C)CC1	-2.29%	-96.1%	4.85%	9.93%	3.04%	0.632%	2.18%	3.59%	1.91%	-2.35%	-8.53%
O=C(NCCN1CCOCC1)c1cc(-c2ccc3c(c2)CCO3)n[nH]1	-4.45%	9.33%	3.38%	-3.18%	1.57%	-5.11%	1.48%	-12.9%	5.29%	7.69%	-6.47%
Cc1cccc(CN2CCC3(CCCN(C(=O)NC4CC4)C3)C2=O)n1 (stereo not drawn)	-0.773%	10.4%	-9.14%	-16.1%	-7.99%	5.81%	6.79%	11.4%	1.06%	1.28%	-9.83%
Cc1ccc(-n2nnc(CC(=O)N3CCOCC3)c2C)cc1	-3.24%	18.2%	-1.18%	11.4%	5.61%	-12.4%	13%	6.11%	6.45%	18.5%	-6.8%
CC(=O)c1ccc(OCC(=O)NC(C)CCc2ccco2)cc1 (stereo not drawn)	-0.558%	5.41%	7.91%	-3.5%	-7.34%	1.91%	19.8%	6.38%	3.7%	2.44%	-1.85%
Cc1cnccc1N1CCCN(C(=O)CCCc2cn[nH]c2)CC1	-2.89%	11%	-5.34%	18.3%	3.92%	-1.36%	-1.06%	4.4%	1.07%	7.5%	-3.49%
Cc1nn(CCO)c(C)c1CNC1CCc2c(Cl)cccc21 (stereo not drawn)	-3.63%	8%	-5.26%	16.9%	8.67%	46.9%	0.174%	8.33%	1.64%	8.64%	-14.3%
